Several values for one entry are separate records, joined by “and”; a condition that tells them apart may be missing. Identical values can stand only once. Results filed as inconclusive are left out. Activity calls are given as the source filed them. Unless noted, calls come from the whole dose curve; as a rule, active = well fitted curve in the direction sought with a large enough effect; inconclusive = small, poorly fitted or top-dose-only effect, or another doubt; inactive = no such curve, though single readings can be large; an effect the other way counts as inactive or inconclusive.
Legend:
[1] = qHTS assay for small molecule disruptors of the mitochondrial membrane potential - 1 hr assay (AID 651754; calls by dose curve; note: % is set by controls: 0 for no effect and ±100 for the full control effect; nearly all actives have a fitted effect of over 35% in size); conditions: series mostly up to 92.2 µM
How it was run: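 In this qHTS format, a 1 hr compound treatment of HepG2 cells precedes Mito-MPS staining, and membrane potential is judged from aggregate (red) against monomer (green) fluorescence intensity.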

[2] = qHTS assay for small molecule disruptors of the mitochondrial membrane potential - 5 hr assay (AID 651755; calls by dose curve; note: % is set by controls: 0 for no effect and ±100 for the full control effect; nearly all actives have a fitted effect of over 40% in size); conditions: JC-1-type ratio dye; series mostly up to 92.2 µM
How it was run: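 Seed HepG2 overnight, add compound, incubate 5 hr at 37C and 5% CO2, stain 30 min with Mito-MPS, then measure monomer (490/535 nm) and aggregate (540/590 nm) fluorescence.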

[3] = biological target: Tumor necrosis factor (Homo sapiens) (UniProt P01375); test: qHTS assay to identify small molecules that stimulate Tumor Necrosis Factor-alpha (TNF-alpha) secretion (AID 651757; active = well fitted curve in the direction sought with a large enough effect in the signal ratio; the % refers to the signal ratio; note: 0% is about no effect); conditions: Human cells, HTRF 665/615 ratio; series mostly up to 92.2 µM
How it was run: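 Using 3000 THP-1 cells per well, compounds and controls were applied for 17 hrs at 37 C. Detection followed with two labeled anti-TNF-alpha antibodies (cryptate donor, XL665 acceptor) for 3 hr at room temperature, measured by TR-FRET.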

[4] = biological target: Peroxisome proliferator-activated receptor alpha (Homo sapiens) (UniProt Q07869); test: qHTS assay for small molecule agonists of the peroxisome proliferator-activated receptor alpha (PPARalpha) signaling pathway (AID 651778); conditions: PathHunter PPARalpha complementation, chemiluminescence, 6 h; stronger effect = higher value; note: % of control where 0% means no effect
How it was run: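 Cells plated at 2,000/well and held overnight at 37 C, 5% CO2, then compound added by pin tool for 6 hr; after PathHunter detection reagent and 60 min at room temperature, chemiluminescence from enzyme complementation was read.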

[5] = biological target: Nuclear receptor ROR-gamma (Homo sapiens) (UniProt P51449); test: qHTS assay for small molecule antagonists of the retinoid-related orphan receptor gamma (ROR-gamma) signaling pathway (AID 651802); conditions: ROR-gamma antagonist cell reporter assay; series mostly up to 92.2 µM;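 note: CHO cells with doxycycline-induced ROR-gamma expression; luciferase reporter luminescence driven by ROR response element; % is set by controls: 0 for no effect and ±100 for the full control effect; nearly all actives have a fitted effect of over 60% in size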
How it was run: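 Doxycycline-induced reporter activity in engineered CHO cells (TET-inducible ROR, RORE-LUC) was measured by luminescence after 16hr compound exposure at 37C.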

[6] = qHTS assay for small molecule agonists of the antioxidant response element (ARE) signaling pathway measured by Nrf2-dependant transcriptional activity (AID 720636; active = well fitted curve in the direction sought with a large enough effect in the repeat runs; an effect the other way counts as inactive or inconclusive; note: % of control where 0% means no effect); conditions: ARE-luc HepG2, Nrf2 luciferase reporter, 16 h; series mostly up to 92.4 µM
How it was run: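 ARE-luc HepG2 cells carrying an Nrf2-responsive luciferase reporter, in medium with 1% dialyzed FBS, exposed to compound for 16 hr at 37 C, 5% CO2. Luminescence read 30 min after ONE-Glo addition.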

[7] = qHTS assay for small molecule antagonists of the retinoid-related orphan receptor gamma (ROR-gamma) signaling pathway - cell viability counter screen (AID 720652; active = well fitted curve in the direction sought with a large enough effect in the repeat runs; an effect the other way counts as inactive or inconclusive;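 note: CHO reporter cells with doxycycline-induced ROR-gamma expression; compound exposure lasted 16 hr before ATP read; % is set by controls: 0 for no effect and ±100 for the full control effect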); conditions: RORgamma reporter cell line viability counter screen; series mostly up to 92.2 µM
How it was run: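 ATP-based viability readout in the ROR-gamma reporter CHO cells after 16 hr compound exposure under doxycycline induction.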

[8] = qHTS assay for small molecule agonists of the antioxidant response element (ARE) signaling pathway measured by Nrf2-dependant transcriptional activity - cell viability counter screen (AID 720653; active = well fitted curve in the direction sought with a large enough effect in the repeat runs; an effect the other way counts as inactive or inconclusive; note: % is set by controls: 0 for no effect and ±100 for the full control effect); conditions: ARE-bla HepG2 viability, CellTiter-Glo ATP luminescence, 16 h; stronger effect = lower value
How it was run: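 ARE-bla HepG2 cells (2,000/well) rested 5 hrs at 37C/5% CO2, then exposed to compounds in DMSO for 16 hrs. Viability was read in the same wells as intracellular ATP by luminescence, 30 min at room temperature after reagent addition.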

[9] = qHTS assay for cell viability of HEK293 cells (AID 743288); conditions: ATP luminescence (CellTiter-Glo), 18 h, stronger effect = lower value; note: % is set by controls: 0 for no effect and ±100 for the full control effect; nearly all actives have a fitted effect of over 50% in size
How it was run: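 ATP luminescence (CellTiter-Glo) reports metabolically competent cell number after parental HEK293 cells, 2,000/well, were treated with DMSO-dissolved compounds for 18 h at 37 C; reagent incubation 30 min, room temperature.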

[10] = qHTS assay for cell viability of the p53RE-bla HCT-116 cell line (AID 743292); conditions: p53RE-bla HCT-116 viability, ATP luminescence, 16 h; series mostly up to 95 µM; note: % is set by controls: 0 for no effect and ±100 for the full control effect; nearly all actives have a fitted effect of over 55% in size
How it was run: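 CellSensor p53RE-bla HCT-116 cells (4,000/well) pre-incubated 5 h at 37 C, then exposed to compounds in DMSO for 16 h at 37 C. Viability read as ATP content by CellTiter-Glo luminescence after 30 min at room temperature.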

[11] = biological target: Nuclear receptor subfamily 1 group I member 2 (Rattus norvegicus) (UniProt Q9R1A7); test: qHTS assay for small molecule activators of the rat pregnane X receptor (rPXR) signaling pathway (AID 651751; call rule not given here; note: 0% is about no effect); conditions: rPXR reporter cells, luciferase (One-Glo), 24 h
[12] = qHTS assay for small molecule activators of the human pregnane X receptor (PXR) signaling pathway (AID 720659; call rule not given here; note: 0% is about no effect); conditions: DPX-2 HepG2 CYP3A4-luciferase, 24 h; series mostly up to 92.3 µM
[13] = qHTS assay to identify small molecules that stimulate interleukin-8 (IL-8) secretion (AID 651758; active = well fitted activation curve with a large enough effect in the signal ratio; the % refers to the signal ratio; note: 0% is about no effect); conditions: HTRF ratio (665/615); series mostly up to 92.2 µM
How it was run: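 Quantitative HTS in THP-1 monocytic cells at 2000 cells per well, with 16 hrs compound incubation at 37 C. IL-8 in the medium was then quantified by HTRF immunoassay, read after 1-3 hrs at room temperature.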

[14] = qHTS assay for environmental chemicals that activate the Aryl hydrocarbon Receptor (AhR) signaling pathway (AID 651777); conditions: 1A2-DRE human hepatoma cells, luciferase, 24 h; activation: stronger effect = higher value; note: % of control where 0% means no effect; nearly all actives have a fitted effect of over 15% in size
How it was run: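 Human hepatoma 1A2-DRE cells stably carrying a DRE/CYP1A2 promoter–luciferase reporter, 1,200 cells/well, exposed to compound 24 hr at 37 C. Luciferase read by One-Glo luminescence after 30 min at room temperature; increased signal marks AhR activation.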

Nuclear receptor subfamily 1 group I member 2 (Rattus norvegicus), sequence (Q9R1A7 whole entry, looked up): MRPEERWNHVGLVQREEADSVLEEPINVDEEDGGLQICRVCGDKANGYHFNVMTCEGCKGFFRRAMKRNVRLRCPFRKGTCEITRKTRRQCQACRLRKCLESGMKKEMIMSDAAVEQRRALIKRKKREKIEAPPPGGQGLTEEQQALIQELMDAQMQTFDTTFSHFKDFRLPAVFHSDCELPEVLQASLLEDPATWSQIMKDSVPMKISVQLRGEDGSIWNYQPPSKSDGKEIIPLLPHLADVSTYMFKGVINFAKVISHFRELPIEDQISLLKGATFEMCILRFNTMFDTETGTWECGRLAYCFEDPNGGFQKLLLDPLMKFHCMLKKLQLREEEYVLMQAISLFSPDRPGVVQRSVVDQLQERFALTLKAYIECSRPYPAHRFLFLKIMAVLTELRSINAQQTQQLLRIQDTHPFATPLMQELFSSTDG
Nuclear receptor ROR-gamma (Homo sapiens), sequence (P51449 whole entry, looked up): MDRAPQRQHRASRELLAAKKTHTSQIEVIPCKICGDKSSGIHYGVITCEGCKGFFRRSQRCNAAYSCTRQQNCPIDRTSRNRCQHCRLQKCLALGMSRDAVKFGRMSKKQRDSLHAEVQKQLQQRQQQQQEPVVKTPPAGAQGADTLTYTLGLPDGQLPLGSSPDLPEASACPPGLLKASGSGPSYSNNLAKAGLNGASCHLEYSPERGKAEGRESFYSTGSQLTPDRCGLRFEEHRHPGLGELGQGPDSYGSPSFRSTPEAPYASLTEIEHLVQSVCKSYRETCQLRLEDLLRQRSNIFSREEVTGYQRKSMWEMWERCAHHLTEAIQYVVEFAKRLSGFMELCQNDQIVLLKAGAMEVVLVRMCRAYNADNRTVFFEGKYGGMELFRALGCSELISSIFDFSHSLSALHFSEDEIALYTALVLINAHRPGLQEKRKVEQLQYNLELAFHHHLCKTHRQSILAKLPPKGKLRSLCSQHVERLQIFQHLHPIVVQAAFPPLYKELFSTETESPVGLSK
Peroxisome proliferator-activated receptor alpha (Homo sapiens), sequence (Q07869 whole entry, looked up): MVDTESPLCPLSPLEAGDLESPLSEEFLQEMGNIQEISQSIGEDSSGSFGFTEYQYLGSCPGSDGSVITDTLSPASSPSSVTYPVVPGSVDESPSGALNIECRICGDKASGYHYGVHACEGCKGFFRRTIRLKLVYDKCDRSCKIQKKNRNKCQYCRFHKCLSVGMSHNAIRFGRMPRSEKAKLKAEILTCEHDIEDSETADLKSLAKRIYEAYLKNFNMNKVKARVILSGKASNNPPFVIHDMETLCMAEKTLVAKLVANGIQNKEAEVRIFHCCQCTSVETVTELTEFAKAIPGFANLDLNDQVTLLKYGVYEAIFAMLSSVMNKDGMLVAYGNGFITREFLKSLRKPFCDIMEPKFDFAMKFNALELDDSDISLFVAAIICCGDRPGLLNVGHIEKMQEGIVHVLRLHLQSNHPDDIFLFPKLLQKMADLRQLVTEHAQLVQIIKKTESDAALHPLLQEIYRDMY
Tumor necrosis factor (Homo sapiens), sequence (P01375 whole entry, looked up): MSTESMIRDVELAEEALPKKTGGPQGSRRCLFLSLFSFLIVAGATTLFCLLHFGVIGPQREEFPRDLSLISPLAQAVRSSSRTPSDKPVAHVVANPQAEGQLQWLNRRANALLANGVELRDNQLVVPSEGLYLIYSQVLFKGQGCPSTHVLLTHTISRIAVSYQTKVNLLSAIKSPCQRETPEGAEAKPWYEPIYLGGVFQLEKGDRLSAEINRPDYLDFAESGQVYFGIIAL

N#Cc1ccccc1
inactive: Potency [1] | Potency [2] | Potency [3] | max response [4] -0.81% | Potency [5] | outcome [6] | Potency [7] | max response [8] 0.163% | max response [9] 7.56% | Potency [10] | max response [11] -4.02% | outcome [12]

CCOc1ccc(NC(C)=O)cc1N
inactive: Potency [1] | Potency [2] | Potency [13] | max response [4] -2.02% | Potency [5] | outcome [6] | Potency [7] | max response [8] -8.42% | max response [9] -2.43% | Potency [10] | max response [11] 9.33% | outcome [12]

COC(=O)c1ccccc1
inactive: Potency [1] | Potency [2] | activation [14] -0.388% | max response [4] -4.31% | Potency [5] | outcome [6] | Potency [7] | max response [8] 3.39% | max response [9] 2.22% | Potency [10] | max response [11] 0.652% | outcome [12]

CN(C)CCCCl
inactive: Potency [1] | Potency [2] | Potency [3] | Potency [5] | outcome [6] | Potency [7] | max response [8] 19.9% | max response [9] 7.77% | Potency [10] | max response [11] 3.08% | outcome [12]

Fc1ccccc1
inactive: Potency [1] | Potency [2] | Potency [3] | Potency [5] | outcome [6] | Potency [7] | max response [8] 8.77% | Potency [10] | max response [11] 3.18% | outcome [12]

CCN(C(=O)N(CC)c1ccccc1)c1ccccc1
inactive: Potency [1] | Potency [2] | activation [14] -1.64% | max response [4] -4.39% | Potency [5] | Potency [7] | max response [9] -19.1% | Potency [10] | max response [11] -2.68%

O=C1CCC(=O)O1
inactive: Potency [2] | Potency [3] | activation [14] -1.39% | max response [4] 3.38% | Potency [5] | outcome [6] | Potency [7] | max response [8] -3.63% | max response [9] -3.25% | Potency [10] | max response [11] -4.75% | outcome [12]

Nc1cccc(C(F)(F)F)c1
inactive: Potency [2] | Potency [3] | Potency [13] | activation [14] 0.706% and 0.403% | max response [4] -0.773% and -2.14% | Potency [5] | outcome [6] | Potency [7] | max response [9] -2.53% and -9.98% | Potency [10] | max response [11] -1.26% and 1.53%

Cc1ccc(C)c(O)c1
inactive: Potency [2] | Potency [3] | Potency [13] | activation [14] 0.145% | max response [4] -1.27% | Potency [5] | outcome [6] | Potency [7] | max response [8] 0.808% | max response [9] 5.19% | Potency [10] | max response [11] 4.49% | outcome [12]

Source: PubChem BioAssay (NCATS)
